Screening data as filed in PubChem.
Shiga toxin inh = A qHTS for Small Molecule Inhibitors of Shiga Toxin. Vero cells, Shiga toxin protein synthesis inhibition reporter. inhibition, % at 38.7 µM. 9.2% of 290,000 active; in the data active means inhibition mostly above about 28%, no sharp cut-off; inactive means mostly below about 43%; further: 0% is about no effect
CHX counter = Cycloheximide Counterscreen for Small Molecule Inhibitors of Shiga Toxin; 12% of 300,000 active; max response, %; cell reporter, cycloheximide protein synthesis inhibition counterscreen; AID 2314, 2010; in the data active means max response mostly above about 13%, no sharp cut-off; inactive means mostly below about 14%; further: read at 38.3 µM for the half of the compounds with a filed dose; 0% is about no effect
AmpC inh no detg = qHTS Inhibitors of AmpC Beta-Lactamase (assay without detergent). P00811. Potency, µM (titrated, usually from 57.1 µM), inactives show at the highest dose activity change, negative = inhibition, hits mostly inhibitors. AmpC nitrocefin hydrolysis, absorbance 480 nm, 0.0001% Triton. 0.52% of 330,000 active;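 further: potency means the concentration at half of the fitted maximal effect; plate controls were no compound for no effect and no enzyme for full effect; nearly all actives have a fitted effect of over 20% in size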
Target sequence (P00811 whole entry, looked up): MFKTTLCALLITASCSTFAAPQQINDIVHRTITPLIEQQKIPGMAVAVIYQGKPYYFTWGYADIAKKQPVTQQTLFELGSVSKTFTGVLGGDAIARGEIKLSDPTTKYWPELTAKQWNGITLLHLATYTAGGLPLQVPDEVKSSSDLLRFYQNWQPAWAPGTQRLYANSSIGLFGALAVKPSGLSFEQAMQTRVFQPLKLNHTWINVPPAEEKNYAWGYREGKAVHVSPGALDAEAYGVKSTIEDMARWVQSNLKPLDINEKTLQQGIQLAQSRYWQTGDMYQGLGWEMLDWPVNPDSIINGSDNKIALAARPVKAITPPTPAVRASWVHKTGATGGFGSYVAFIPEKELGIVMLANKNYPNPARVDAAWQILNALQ
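20 mM phosphate pH 7.0 + 0.01% (detergent screen) or 0.0001% Triton X-100; 5.3 nM AmpC reagent; cpd preinc 15 min RT; nitrocefin (800 uM stock) to start; A480 q20 s × 4 min; Activity was normalised to no-enzyme and no-compound control wells.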
AmpC inh detg = qHTS Inhibitors of AmpC Beta-Lactamase (assay with detergent). P00811. AmpC hydrolysis of nitrocefin, absorbance 480 nm, 0.01% Triton. Potency, µM (titrated, usually from 114 µM), inactives show at the highest dose activity change, negative = inhibition, most hits filed as inhibitors. 0.041% of 370,000 active;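 further: potency means the concentration at half of the fitted maximal effect; 0% = no-compound wells and -100% = no-enzyme wells; nearly all actives have a fitted effect of over 25% in size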
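20 mM phosphate pH 7.0 + 0.01% (detergent screen) or 0.0001% Triton X-100; 5.3 nM AmpC reagent; cpd preinc 15 min RT; nitrocefin (800 uM stock) to start; A480 q20 s × 4 min; Activity was normalised to no-enzyme and no-compound control wells.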
NS1 inh = qHTS Assay for Inhibitors of Influenza NS1 Protein Function; 0.4% of 270,000 active; Potency, µM (highest dose often 46.1 µM), without a hit: at the top dose activity, positive = more growth; AID 2326, 2010; calls by dose curve; further: potency means the concentration at half of the fitted maximal effect; actives are rising curves; nearly all actives have a fitted effect of over 50% in size
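OD600 was taken as the measure of yeast growth restored by compound in an NS1-expressing S. cerevisiae strain. Cells had been washed out of glucose medium and diluted 1:100 into galactose -URA medium, pH 6.0.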
* marks the source's active call; other numbers are inactive results; u = inconclusive; x = no result given; + = active, no number; [ ] = dose if it differs, or a comment. The full list was thinned out, with hits kept by preference. Unless noted, the call rests on the fitted dose curve; in most records, active means well fitted curve in the direction sought with a large enough effect; inconclusive means small, poorly fitted or top-dose-only effect, or another doubt; inactive means no such curve, though single readings can be large; an effect the other way counts as inactive or inconclusive.

SMILES	Shiga toxin inh	CHX counter	AmpC inh no detg	AmpC inh detg	NS1 inh
CCOC(=O)C1CCCN(C/C(O)=C(\C#N)c2nc(-c3ccc(Cl)cc3)cs2)C1 (stereo not drawn)	-3.4	-2.4	35.6%	u	-40.9%
C/C(CC(=O)NC1CCCCC1)=N\NC(=O)c1ccc(Br)cc1	53.6	22.5	-12.6%	-0.1%	-0.4%
O=C(c1ccc(F)cc1)N1CCC(c2nc3ccccc3s2)CC1	x	x	x	0.2%	x
CC1(C)SC(=S)N(/N=C/c2ccccc2O)C1N(O)C(=O)Nc1ccccc1 (stereo not drawn)	52.5*	20.7*	-55.2%	1.2%	-4.4%
CCN(c1ccccc1)S(=O)(=O)c1nnc(NC(=O)COc2cccc(C)c2)s1	x	x	x	5.1%	x
COc1ccccc1-c1cc(C(=O)N2CCN(c3ccccc3)CC2)no1	2.1	-2.0	1.8%	4.5%	-13.7%
CN(C)S(=O)(=O)c1cccc(COc2cccnc2[N+](=O)[O-])c1	1.6	-3.5	-8.2%	u	0.5%
Cc1cccc(C(=O)Nc2nnc(S(=O)(=O)N(C)c3ccccc3C)s2)c1	x	x	x	-3.1%	x
COc1ccccc1OCc1nnc(SCC(=O)NCc2ccco2)n1-c1ccccc1	8.9	11.7*	12.2%	10.2%	23.1%
Cc1cc(NC(c2nnc(-c3ccccc3)o2)c2ccccc2F)ccc1Br (stereo not drawn)	x	x	x	23.4%	x
CCOC(=O)c1c(-c2ccccc2)oc2ccc(OCc3cccc(Br)c3)cc12	x	x	x	11.8%	x
CN(C)CCN(C(=O)c1ccco1)c1nc2cc3c(cc2s1)OCCO3	41.2	38.5*	-9.2%	-7.4%	10.4%
Cc1ccccc1Cn1c(SCc2ccc(C(=O)NC3CCCCC3)cc2)nc2ccncc21	x	x	x	23.0%	x
Cc1ccn(CCC(=O)O)n1	-6.0	1.1	-17.6%	0.6%	1.6%
CC(C)(C)SCCNC(=O)/C=C/c1cccc([N+](=O)[O-])c1	66.4*	25.5*	-4.9%	u	2.0%
Cc1cc(C)nc(NC(=O)/C=C/c2ccc(Cl)cc2Cl)c1	81.2*	41.0*	-34.4%	-14.1%	-5.5%
COc1cccc2oc3ccc(C#Cc4ccccn4)cc3c(=O)c12	46.9*	65.5*	28.8%	0.7%	-28.1%
O=C(CSc1nc2ccccc2n1S(=O)(=O)c1cccc([N+](=O)[O-])c1)NCc1cccs1	18.1	26.9*	-21.8%	-10.7%	8.0%
CC(C)CNC(=S)Nc1ccc(S(N)(=O)=O)cc1	10.0	-3.8	-5.9%	1.2%	8.4%
COc1ccc(NC(=O)c2cc(CC(C)C)on2)cc1OC	+	42.1*	8.1%	u	-11.4%
O=C(Nc1ccc(N2CCCC2)cc1)c1cc(Br)ccc1Cl	32.3	14.4	-25.2%	4.3%	19.8%
Fc1ccc(CSc2nnc(-c3ccccn3)o2)cc1	41.0*	27.7*	93.7%	-12.8%	-13.4%
CCC(=O)Nc1cc(-c2nc3ccccc3s2)c(Cl)cc1Cl	x	x	x	-3.0%	x
Cc1ccccc1C(=O)O/N=C(\N)c1cccc([N+](=O)[O-])c1	99.5*	65.4*	-21.7%	8.7%	-45.7%
CC(=O)Nc1ccc(SCC(=O)O)cc1	18.4	0.7	-8.8%	-6.1%	x
SMILES	Shiga toxin inh	CHX counter	AmpC inh no detg	AmpC inh detg	NS1 inh
O=C(CCC(=O)N1CCSc2ccccc21)NC1CCCCC1	-4.9	-2.9	1.8%	-10.6%	22.8%
O=C(Cc1ccccc1[N+](=O)[O-])OCN1C(=O)c2ccccc2C1=O	29.9	17.8*	-13.2%	3.7%	12.5%
CC(NC(=O)c1cc(S(=O)(=O)N2CCOCC2)cn1C)c1ccccc1 (stereo not drawn)	-8.3	-4.3	-8.8%	u	7.4%
O=C(Nc1cccc(Oc2ccc(C(=O)O)c(C(=O)O)c2)c1)c1ccc(-c2ccccc2)cc1	-4.3	-0.8	-47.8%	0.4%	12.9%
C=CCn1c(CNc2ccccc2)nnc1SCC(=O)N/N=C/c1ccccc1O	-14.1	8.3	-10.0%	u	-14.7%
O=c1oc2ccccc2nc1/C=C(O)/C=C\c1ccccc1	47.3*	36.1*	-34.1%	-13.4%	-30.5%
O=C(NCCCO)C(=O)NCC(c1ccc2c(c1)OCO2)N1CCOCC1 (stereo not drawn)	x	x	x	-4.1%	x
O=C(CCN1C(=O)c2ccccc2C1=O)NC1=NCCS1	-4.9	-1.3	-23.4%	0.1%	-2.5%
O=C(Nc1ccc2c(c1)OCCO2)c1coc2ccccc2c1=O	59.7*	47.8*	-19.5%	-4.2%	-0.8%
Cc1nn(-c2ccccc2)c2sc(C(=O)N3CCCCC3)cc12	113.9*	48.2*	x	5.8%	-54.6%
CN(C)c1cccc(C(=O)Nc2ccc(-c3nc4ccccc4s3)cc2)c1	x	x	x	6.8%	x
O=C(O)c1cc2c(s1)-c1ccccc1CC2	-5.3	-2.3	-17.7%	-0.4%	-39.8%
O=C1C=CC(O)(c2cc(=O)c3c(O)cc(O)cc3o2)C=C1	93.3*	45.0*	-19.1%	u	u
c1ccc(-c2noc(C3CCC3)n2)nc1	50.4*	27.6*	-13.6%	-0.2%	6.3%
CCOC(=O)C1CCCN(C(=O)Cn2c(=O)c3cccn3c3cccnc32)C1 (stereo not drawn)	-0.9	-11.1	-4.8%	-0.7%	0.6%
CC(C)Cc1nc(N2CCN(C(=O)C(C)C)CC2)c(C#N)c2c1CCC2	47.8	54.2*	12.7%	-4.2%	-50.2%
CCOc1ccc(-n2c(SCC(=O)N3CCCC3)nc3c([nH]c4ccccc43)c2=O)cc1	x	x	x	5.7%	x
CC1Oc2ccccc2N(CC(=O)NCc2ccccc2)C1=O (stereo not drawn)	105.3*	31.3*	2.5%	-1.3%	0.6%
COc1ccc(-n2cc(C(=O)OCc3ccc(Cl)cc3)c3ccccc3c2=O)cc1	x	x	x	-0.6%	x
CN(C)c1ccc(CNC(=O)c2sc3ncccc3c2-n2cccc2)cc1	x	x	x	11.1%	x
CCc1ccc2[nH]c3nc(C)cc(C)c3c(=O)c2c1	-3.7	20.5*	-9.1%	-13.9%	-15.1%
CCCCC/C=C\C/C=C\C/C=C\C/C=C\CCCC(=O)N(Cc1ccc(O)c(Cl)c1)Cc1ccc(O)c(Cl)c1	62.8*	39.6	x	x	x
Cc1ccc(/C=N/Nc2ncc(Cl)cc2Cl)s1	44.0	34.1*	-14.4%	u	-149.7%
CNC(C)C#Cc1ccc2oc3cccc(OC)c3c(=O)c2c1 (stereo not drawn)	45.1*	35.6*	38.5%	-7.2%	13.8%
Cc1ccc(-c2nc(Nc3ccc(N4CCOCC4)cc3)c3ccccc3n2)cc1	52.4*	15.9	49.5%	-5.4%	-23.0%
SMILES	Shiga toxin inh	CHX counter	AmpC inh no detg	AmpC inh detg	NS1 inh
O=S(=O)(Nc1ccccc1)c1cccc2nsnc12	11.5	-0.6	13.9%	u	0.0%
COc1nc(N/N=C/c2ccc(-c3ccccc3[N+](=O)[O-])o2)nc(N2CCOCC2)n1	109.9*	70.3*	-24.2%	-1.5%	9.0%
CCOC(=O)N1CCC(=NNc2nc(C)cc(=O)[nH]2)CC1	41.9*	2.1	-16.5%	2.0%	x
Cc1ccc(NC(=O)c2ccccc2O)cc1	+	33.6*	0.1%	u	-81.2%
COC(=O)CN(C(=O)CSc1nnc(-c2cccc(OC)c2)o1)c1ccc(OC)cc1	14.4	-1.0	7.2%	-11.1%	-10.6%
Cc1cc([N+](=O)[O-])nn1CC(=O)N/N=C/c1ccccc1F	11.1	-1.4	-8.3%	-18.4%	5.4%
